Results on 19 compounds are retold here after PubChem BioAssay (NCATS).

Each structure is given as a SMILES string. Results filed as inconclusive are left out. Entries that show only a call come without a potency. The source made the active and inactive calls. Calls follow the shape of the dose curve; as a rule, active = well fitted inhibition curve with a large enough effect; inconclusive = small, poorly fitted or top-dose-only effect, or effect the other way; inactive = flat fitted curve, though single readings scatter.

In this assay the target is ATP-dependent 6-phosphofructokinase (Trypanosoma brucei brucei) (UniProt O15648). In words: qHTS Assay to Find Inhibitors of T. brucei phosphofructokinase: hit validation (AID 492961).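 Also: luminescence reports ADP formed as PFK phosphorylates fructose-6-phosphate with ATP.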 The following applies: T. brucei PFK, ADP-Glo luminescence; series mostly up to 51.4 µM. The method in brief: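 Inhibition of parasite PFK is measured as reduced ADP formation, quantified via luciferase after ATP depletion. Assay used 0.1 mM ATP, 0.5 mM F6P, 1.25 nM enzyme, 45 min incubation.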
Chain of ATP-dependent 6-phosphofructokinase (Trypanosoma brucei brucei) (O15648 whole entry, looked up): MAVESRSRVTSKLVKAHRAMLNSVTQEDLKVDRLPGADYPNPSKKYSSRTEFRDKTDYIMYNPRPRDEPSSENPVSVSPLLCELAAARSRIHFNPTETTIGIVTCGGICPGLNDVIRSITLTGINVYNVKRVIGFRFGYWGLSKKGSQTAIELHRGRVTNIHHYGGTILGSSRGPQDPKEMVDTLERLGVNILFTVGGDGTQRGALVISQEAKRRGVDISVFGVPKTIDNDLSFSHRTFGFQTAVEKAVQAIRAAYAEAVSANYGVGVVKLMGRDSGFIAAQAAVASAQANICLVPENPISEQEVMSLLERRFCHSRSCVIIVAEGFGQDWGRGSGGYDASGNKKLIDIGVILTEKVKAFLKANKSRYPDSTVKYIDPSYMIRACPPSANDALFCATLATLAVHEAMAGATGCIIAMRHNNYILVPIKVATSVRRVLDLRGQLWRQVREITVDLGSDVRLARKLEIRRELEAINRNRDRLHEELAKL
Background: qHTS replaces the single test concentration by a dilution series.
As to `Nc1nc(N)nc(-c2cc(Cl)ccc2Cl)n1`, the Potency entry was “inactive”. In the case of `CCc1c2c(nc3ccc(OC(=O)N4CCC(N5CCCCC5)CC4)cc13)-c1cc3c(c(=O)n1C2)COC(=O)[C@]3(O)CC` it was “inactive”; in that of `C1CCC(C(CC2CCCCN2)C2CCCCC2)CC1` (centres undefined), “inactive”. In the case of `CCOc1cc(N)c(Cl)cc1C(=O)NCC1CN(Cc2ccc(F)cc2)CCO1` (centres undefined), the Potency entry was “inactive”. In the case of `CCCc1cc(C(N)=S)ccn1`, the Potency result is “inactive”. Turning to `Cc1cccc(Nc2ccncc2S(=O)(=O)NC(=O)NC(C)C)c1`, the Potency result was “inactive”.

With `Cc1cccc(N(C)C(=S)Oc2ccc3ccccc3c2)c1`, the Potency entry was “inactive”.

For `CCOC(=O)[C@H](CCc1ccccc1)N[C@H]1CS[C@H](c2cccs2)CN(CC(=O)O)C1=O`, the Potency entry was “inactive”.

Regarding `O=C(O)c1cc(=O)[nH]c(=O)[nH]1`, the Potency entry was “inactive”.

On to `O=c1cc(O)c(Cl)c[nH]1`, for which the Potency result is “inactive”. As for `CC1=NN(c2ccccc2)C(=O)C1`, the Potency result was “inactive”.

With `CC(C)(C#N)c1cc(Cn2cncn2)cc(C(C)(C)C#N)c1`, the Potency result was “inactive”. In the case of `CNCC[C@H](Oc1cccc2ccccc12)c1cccs1`, the Potency result is “inactive”.

Take `COc1cc(NCc2ccc3nc(N)nc(N)c3c2C)cc(OC)c1OC`: the Potency entry is “inactive”. `CCCCOc1ccc(CC(=O)NO)cc1`: the Potency result was “inactive”. On to `NC(=O)N1c2ccccc2CC(=O)c2ccccc21`, for which the Potency entry is “inactive”.

Regarding `C[C@@H](NCCCc1cccc(C(F)(F)F)c1)c1cccc2ccccc12`, the Potency result was “inactive”. On to `CCC(C)(C)c1ccc(CC(C)CN2C[C@@H](C)O[C@@H](C)C2)cc1` (some centres undefined), for which the Potency entry is “inactive”. The result for `CC[C@H](C)C(=O)O[C@H]1C[C@@H](C)C=C2C=C[C@H](C)[C@H](CC[C@@H]3C[C@@H](O)CC(=O)O3)[C@H]21` reads “inactive”.
